# Measured values published in PubChem BioAssay.
# Active and inactive are the calls of the source. Unless noted, no rule for the calls is given here.
# What was measured:
# [1] = system: XIP peptide (Xip251-270) binding; test: small-molecule binders of XIP peptide, primary screen, biochemical, small-molecule microarray, fluorescence 635/667 nm, 0.1 µg/mL protein (AID 1182); conditions: fluorescent protein binding, 635 nm, higher = more signal, called active from +8 up or from −8 down
# [2] = system: XIP peptide (Xip251-270); test: small-molecule binders of XIP peptide, primary screen, biochemical, small-molecule microarray, fluorescence 635/667 nm, 0.5 µg/mL protein (AID 1183); conditions: small-molecule microarray binding, fluorescence 635 nm; higher = more signal
# [3] = Plasmodium falciparum growth inhibition, primary screen, strain 3D7, DAPI fluorescence, 100 nL (AID 1184);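 also: parasites grown inside human red blood cells in medium with human serum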; conditions: P. falciparum 3D7 growth, 3 d, higher = more signal
# [4] = biological target: Homeobox protein Hox-A13 (Mus musculus) (UniProt Q62424); test: inhibitors of HoxA13-DNA binding, primary screen, biochemical, fluorescence polarization, labeled oligonucleotide (AID 1185); conditions: 15 min, higher = more signal, called active from +8 up or from −8 down
# [5] = inhibitors of hydroxyurea-induced Chk1 phosphorylation, primary screen, imaging, HeLa, phospho-Chk1 antibody, percent positive cells (AID 1186); conditions: hydroxyurea-induced phospho-Chk1 immunofluorescence imaging, higher = more signal
# [6] = inhibitors of hydroxyurea-induced Chk1 phosphorylation, primary screen, imaging, HeLa, phospho-Chk1 nuclear intensity (AID 1187); conditions: hydroxyurea-induced phospho-Chk1 immunofluorescence imaging, higher = more signal
# Sequence of Homeobox protein Hox-A13 (Mus musculus) (Q62424 whole entry, looked up): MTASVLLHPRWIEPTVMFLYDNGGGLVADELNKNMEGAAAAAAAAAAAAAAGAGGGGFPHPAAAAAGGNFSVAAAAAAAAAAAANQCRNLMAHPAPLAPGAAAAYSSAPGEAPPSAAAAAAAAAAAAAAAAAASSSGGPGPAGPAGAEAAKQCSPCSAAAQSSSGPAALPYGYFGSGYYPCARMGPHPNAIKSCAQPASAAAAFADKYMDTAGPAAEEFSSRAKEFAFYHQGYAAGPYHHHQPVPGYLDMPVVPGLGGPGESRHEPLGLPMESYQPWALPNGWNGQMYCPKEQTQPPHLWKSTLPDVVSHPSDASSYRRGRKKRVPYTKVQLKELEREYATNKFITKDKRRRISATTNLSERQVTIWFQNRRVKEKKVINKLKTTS
Compound,composite z-score [1],composite z-score [2],z-score [3],z-score [4],z-score [5],z-score [6]
CCCC=C(CCC)[C@@H](NS(=O)(=O)c1ccc(C(F)(F)F)cc1)c1ccccc1,0.25 (inactive),-0.0998,-1.5,-0.64 (inactive),-0.0215 (inactive),-0.157 (inactive)
CN(C)C(=O)[C@@]1(Cc2ccccc2CN=[N+]=[N-])N=C(c2ccc(OCCCO)cc2)O[C@H]1c1ccccc1N=[N+]=[N-],0.458 (inactive),0.822,-2.02,-0.638 (inactive),-0.0351 (inactive),-0.336 (inactive)
C=CCC(OC(C)=O)[C@@H]1[C@@H](N(Cc2ccc(-c3ccccc3)cc2)C(=O)c2ccc(-c3ccccc3)cc2)c2cc(OCCCO)ccc2N1C(=O)c1ccc2ccccc2c1 (stereo not given in full),-0.29 (inactive),-0.482,0.248,-0.68 (inactive),0.215 (inactive),-0.144 (inactive)
O=C(NCCN1CCOCC1)[C@@H]1c2ccccc2C(=O)N(C2Cc3ccccc3C2)[C@H]1c1ccc(CO)cc1,1.54 (inactive),0.584,-0.98,-3.28 (inactive),-0.61 (inactive),-0.411 (inactive)
O=C1OCCC/C=C\[C@H]2OC34C=CCN(c5ccc6ccccc6c5)C(=O)[C@H]3N(CCO)C(=O)[C@@H]4C12 (stereo not given in full),0.314 (inactive),-1.38,-1.05,-5.35 (inactive),-0.234 (inactive),-0.0994 (inactive)
O=C1O[C@H](c2ccccc2)[C@H](c2ccccc2)N2[C@H]1[C@@H](C(=O)O)[C@]1(C(=O)Nc3ccc(C#CCCO)cc31)[C@H]2c1ccccc1OCCO,0.154 (inactive),0.736,-1.08,-6.55 (inactive),0.55 (inactive),0.175 (inactive)
COc1cc2c(cc1O)C(c1ccc(CN3CCCC3)cc1)N(Cc1cc3c(cc1Br)OCO3)CC2 (stereo not given),0.0473 (inactive),0.723,-2.36,-1.73 (inactive),0.055 (inactive),0.174 (inactive)
COC(=O)[C@@]1(Cc2ccc(OC)cc2)[C@H]2c3cc(C(=O)N4CCCC4)n(CCO)c3C[C@H]2CN1C(=O)c1ccccc1,0.675 (inactive),0.643,-1.72,-5.06 (inactive),1.33 (inactive),0.404 (inactive)
O=c1cccc(-c2ccc([N+](=O)[O-])cc2)o1,0.164 (inactive),-0.163,-0.799,-0.755 (inactive),-0.419 (inactive),-0.202 (inactive)
C=C(COC)/C(=C/C[C@H](OC(=O)c1ccncc1)c1ccc(CO)o1)c1cnc2ccccc2c1,1.02 (inactive),0.447,0.834,-5.63 (inactive),-0.429 (inactive),-0.442 (inactive)
COc1ccc(CCNC(=O)[C@@H]2c3ccccc3C(=O)N(C3CCCCC3)[C@H]2c2ccc(CO)cc2)cc1,0.09 (inactive),0.658,-1.76,-3.32 (inactive),0.183 (inactive),-0.0923 (inactive)
CC[C@@H]1C=C(C(=O)O)[C@H](c2ccc(C#N)cc2)N1S(=O)(=O)c1ccc(C)cc1,0.377 (inactive),-0.172,1.91,-4.62 (inactive),0.208 (inactive),-0.0106 (inactive)
COc1ccc(CCNC(=O)[C@@]2(Sc3ccc(C)cc3)CC(=O)N(Cc3ccccc3C(F)(F)F)[C@@H]2c2ccc(CO)cc2I)cc1,0.232 (inactive),0.853,-0.77,-2.7 (inactive),0.17 (inactive),0.68 (inactive)
OCCCC1=CC(c2ccc(CN3CCCC3)cc2)N(Cc2cc3c(cc2Br)OCO3)CC1 (stereo not given),-0.265 (inactive),-0.3,-3.05,-2.68 (inactive),0.905 (inactive),0.629 (inactive)
COC(=O)C/C=C/C[C@]1(O)C(=O)N(C)c2ccccc21,0.0625 (inactive),0.804,-0.306,-1.32 (inactive),-0.866 (inactive),-0.467 (inactive)
C=CC[C@@]1(C(=O)NCCCOC)N=C(c2ccc(OCCCO)cc2)O[C@@H]1c1ccccc1N=[N+]=[N-],0.05 (inactive),0.516,-2.29,-6.15 (inactive),-0.679 (inactive),-0.6 (inactive)
COc1ccc([Si](C)(C)[C@@H]2[C@@H](CC(=O)N(CCO)Cc3ccccc3)O[C@]3(C(=O)N(Cc4cccc(N5CCCCC5=O)c4)c4ccccc43)[C@H]2C)cc1,0.0247 (inactive),0.709,-2.44,-1.13 (inactive),0.405 (inactive),0.797 (inactive)
O=C(NCc1ccc(F)cc1)[C@H]1C[C@H]2C(=O)NCC(=O)N2[C@H]1c1ccc(O)cc1,0.981 (inactive),0.842,-0.16,-1.87 (inactive),-0.339 (inactive),-0.45 (inactive)

Compound,composite z-score [1],composite z-score [2],z-score [3],z-score [4],z-score [5],z-score [6]
COCC(=C=CC[C@H](O)c1ccccc1OCCO)C[C@H](O)c1ccccn1,-0.488 (inactive),0.0608,-0.259,-4.52 (inactive),-2.25 (inactive),-1.6 (inactive)
COC(=O)[C@@H]1N=C(c2ccc(OCCCO)cc2)O[C@@H]1C,0.0312 (inactive),0.232,0.985,-2.44 (inactive),-0.749 (inactive),-0.626 (inactive)
COCCOC(=O)N1C(=O)[C@@]2(c3cc(C#CC4=CCCCC4)ccc31)[C@H](c1ccccc1OCCO)N1[C@H](c3ccccc3)[C@H](c3ccccc3)OC(=O)[C@H]1[C@@H]2C(=O)N1CCN(c2ncccn2)CC1,0.735 (inactive),0.55,-1.86,1.02 (inactive),-0.333 (inactive),-0.385 (inactive)
C=CC[C@]1(C(=O)N2CCCCC2)N=C(c2ccc(OCCCO)cc2)O[C@H]1c1ccccc1CN=[N+]=[N-],0.541 (inactive),0.652,-2.57,-3.9 (inactive),-0.707 (inactive),-1.06 (inactive)
CCOC(=O)C1=C[C@@H](C(C)C)N(S(=O)(=O)c2ccc(C)cc2)[C@H]1c1ccc(C(F)(F)F)cc1,0.438 (inactive),0.555,-1.88,-0.498 (inactive),0.389 (inactive),0.112 (inactive)
COC(=O)c1c(CC[C@@H](CO)NC(=O)N2CCC[C@H]2Cn2cc(C3(O)CCCCC3)nn2)oc(C(C)=O)c1C(=O)OC,0.812 (inactive),0.499,-0.373,-4.77 (inactive),-0.125 (inactive),-0.0208 (inactive)
CCOC(=O)C[C@H]1[C@H](OC(=O)c2cc3ccccc3oc2=O)[C@@H](NC(=O)c2ccccc2)c2cc(OCCCO)ccc2N1C(=O)c1ccccc1,-0.0879 (inactive),0.283,-1.66,-1.56 (inactive),0.171 (inactive),-0.0272 (inactive)
CC(C)N1C(=O)C[C@@](C(=O)NC2CC2)(c2ccc([N+](=O)[O-])cc2)[C@H]1c1ccc(CO)cc1,0.65 (inactive),0.396,-1.15,-1.81 (inactive),0.254 (inactive),0.529 (inactive)
[N-]=[N+]=Nc1ccccc1C[C@]1(C(=O)O)COC(c2ccc(OCCCO)cc2)=N1,1.09 (inactive),0.907,-1.54,-4.69 (inactive),0.0118 (inactive),0.0756 (inactive)
Cc1ccc(NN2C(C(O)c3c(F)cccc3Cl)C=CC3C(=O)N(C4CCCCC4)C(=O)C32)cc1 (stereo not given),-0.391 (inactive),0.696,-0.216,-3.84 (inactive),-0.0771 (inactive),-0.369 (inactive)
CCCNC(=O)[C@@]1(C)c2ccccc2C(=O)N(c2ccc(C)cn2)[C@H]1c1ccc(CO)cc1,0.635 (inactive),0.386,1.01,-1.63 (inactive),0.0068 (inactive),-0.172 (inactive)
[N-]=[N+]=NCc1ccccc1[C@@H]1OC(c2ccc(OCCCO)cc2)=N[C@]1(CCS(=O)(=O)c1ccccc1)C(=O)O,0.573 (inactive),0.964,0.692,-4.86 (inactive),0.162 (inactive),0.23 (inactive)
CC1CC/C=C\[C@H]2OC34C=CCN(c5ccc(Cl)cc5)C(=O)[C@H]3N(C(C)CO)C(=O)[C@]4(C)C2C(=O)O1 (stereo not given in full),-0.103 (inactive),-0.279,-0.111,-4.76 (inactive),0.558 (inactive),-0.11 (inactive)
COc1ccc([Si](C)(C)[C@@H]2[C@@H](CCO)O[C@]3(C(=O)N(Cc4ccccc4)c4ccc(NC(=O)[C@H](C)O)cc43)[C@H]2C)cc1,0.816 (inactive),0.606,-2.83,-6.12 (inactive),-0.178 (inactive),-0.305 (inactive)
CCOC(=O)C[C@H]1[C@H](OC(=O)Cc2ccc3c(c2)OCO3)[C@@H](NC(=O)C2CCCCC2)c2cc(OCCCO)ccc2N1C(=O)c1ccccc1,-0.137 (inactive),0.514,-0.201,-3.57 (inactive),-0.296 (inactive),-0.176 (inactive)
C=CCNC(=O)[C@@H]1[C@H]2C(=O)O[C@H](c3ccccc3)[C@H](c3ccccc3)N2[C@H](c2ccccc2OCCO)[C@@]12C(=O)N(C(=O)OCCOC)c1ccc(C#CC3(O)CCCCCC3)cc12,0.99 (inactive),0.674,-2.21,-2.56 (inactive),-0.0659 (inactive),0.294 (inactive)
CCCC=C(CCC)[C@@H](NP(=O)(c1ccccc1)c1ccccc1)c1ccc(-c2ccccc2)cc1,0.356 (inactive),0.42,0.0851,-1.13 (inactive),0.175 (inactive),-0.0233 (inactive)
